Assay results: PubChem BioAssay AID1159580 (chemical genetic matrix, 2015)
Screen size: about 5,500 compounds; about 2,000 (36%) were called active. Inconclusive results (about 18%) are left out. Cut-off read from the data, not from the text of the source: active = normalized growth mostly below about 0.91 (no sharp cut-off); inconclusive = no clear call, values can overlap the other calls; inactive = mostly above about 0.92. Some of the results follow.

Assay: chemical genetic growth profiling, strain panel (AID 1159580);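 note: tested at 20 µM; growth read once vehicle control cultures reached saturation at 30 °C; 1 = growth at the plate median or of vehicle wells; lower values mean less growth of the strain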
Details: growth OD

Measured: normalized growth

NC(=O)NC1NC(=O)NC1=O (configuration not stated)
inactive: S. cerevisiae deletion strains, locus YJR075W, strain HOC1, stronger effect = lower value 1.01 | S. cerevisiae deletion strains, locus YKL009W, strain mrt4, stronger effect = lower value 0.989 | S. cerevisiae deletion strains, locus YKL068W, stronger effect = lower value 0.987 | S. cerevisiae deletion strains, locus YKL085W, strain MDH1 (second series), stronger effect = lower value 0.981 | S. cerevisiae deletion strains, locus YKL085W, strain MDH1, stronger effect = lower value 0.981 | S. cerevisiae deletion strains, locus YKL160W, strain elf1, stronger effect = lower value 0.979 | S. cerevisiae deletion strains, locus YKL190W, strain CNB1, stronger effect = lower value 0.997 | S. cerevisiae deletion strains, locus YKR001C, strain vps1, stronger effect = lower value 0.984 | S. cerevisiae deletion strains, locus YKR026C, strain gcn3, stronger effect = lower value 1 | S. cerevisiae deletion strains, locus YKR091W, strain srl3, stronger effect = lower value 1 | S. cerevisiae deletion strains, locus YLL001W, strain dnm1, stronger effect = lower value 1 | S. cerevisiae deletion strains, locus YLL026W, stronger effect = lower value 1.01 | S. cerevisiae deletion strains, locus YLL041C, strain sdh2, stronger effect = lower value 1 | S. cerevisiae deletion strains, locus YLR027C, strain aat2, stronger effect = lower value 1 | S. cerevisiae deletion strains, locus YLR039C, strain RIC1, stronger effect = lower value 1.03 | S. cerevisiae deletion strains, locus YLR058C, strain SHM2, stronger effect = lower value 0.99 | S. cerevisiae deletion strains, locus YLR102C, strain apc9, stronger effect = lower value 0.987 | S. cerevisiae deletion strains, locus YLR113W, strain HOG1, stronger effect = lower value 1.04 | S. cerevisiae deletion strains, locus YLR221C, strain rsa3, stronger effect = lower value 0.998 | S. cerevisiae deletion strains, locus YLR258W, strain gsy2, stronger effect = lower value 1 | S. cerevisiae deletion strains, locus YLR262C, strain YPT6 (second series), stronger effect = lower value 1.02 | S. cerevisiae deletion strains, locus YLR262C, strain YPT6, stronger effect = lower value 0.965 | S. cerevisiae deletion strains, locus YLR268W, strain sec22, stronger effect = lower value 0.917 | S. cerevisiae deletion strains, locus YLR320W, strain mms22, stronger effect = lower value 1 | S. cerevisiae deletion strains, locus YLR330W, strain CHS5, stronger effect = lower value 0.991 | S. cerevisiae deletion strains, locus YLR342W, strain FKS1 (second series), stronger effect = lower value 1.06 | S. cerevisiae deletion strains, locus YLR342W, strain FKS1, stronger effect = lower value 1 | S. cerevisiae deletion strains, locus YLR357W, strain rsc2, stronger effect = lower value 0.968 | S. cerevisiae deletion strains, locus YLR370C, strain arc18, stronger effect = lower value 1 | S. cerevisiae deletion strains, locus YLR371W, strain rom2, stronger effect = lower value 0.971 | S. cerevisiae deletion strains, locus YLR384C, strain iki3, stronger effect = lower value 1.01 | S. cerevisiae deletion strains, locus YLR418C, strain cdc73, stronger effect = lower value 0.965 | S. cerevisiae deletion strains, locus YML016C, strain PPZ1, stronger effect = lower value 0.987 | S. cerevisiae deletion strains, locus YML032C, strain rad52, stronger effect = lower value 0.981 | S. cerevisiae deletion strains, locus YML120C, strain ndi1, stronger effect = lower value 1.01 | S. cerevisiae deletion strains, locus YML124C, strain tub3, stronger effect = lower value 0.978 | S. cerevisiae deletion strains, locus YMR058W, strain fet3, stronger effect = lower value 1.01 | S. cerevisiae deletion strains, locus YMR078C, strain ctf18, stronger effect = lower value 0.976 | S. cerevisiae deletion strains, locus YMR125W, strain sto1, stronger effect = lower value 1 | S. cerevisiae deletion strains, locus YMR129W, stronger effect = lower value 1 | S. cerevisiae deletion strains, locus YMR205C, strain PFK2, stronger effect = lower value 0.982 | S. cerevisiae deletion strains, locus YMR223W, strain ubp8, stronger effect = lower value 1 | S. cerevisiae deletion strains, locus YMR231W, strain pep5, stronger effect = lower value 0.994 | S. cerevisiae deletion strains, locus YMR263W, strain SAP30, stronger effect = lower value 0.988 | S. cerevisiae deletion strains, locus YMR307W, strain GAS1, stronger effect = lower value 1.01 | S. cerevisiae deletion strains, locus YNL067W, strain RPL9B, stronger effect = lower value 0.982 | S. cerevisiae deletion strains, locus YNL071W, strain lat1, stronger effect = lower value 1.01 | S. cerevisiae deletion strains, locus YNL128W, strain TEP1, stronger effect = lower value 0.997 | S. cerevisiae deletion strains, locus YNL153C, strain GIM3, stronger effect = lower value 0.987 | S. cerevisiae deletion strains, locus YNL183C, strain NPR1, stronger effect = lower value 0.977 | S. cerevisiae deletion strains, locus YNL209W, strain ssb2, stronger effect = lower value 1 | S. cerevisiae deletion strains, locus YNL233W, strain BNI4, stronger effect = lower value 0.978 | S. cerevisiae deletion strains, locus YNL248C, strain rpa49, stronger effect = lower value 0.999 | S. cerevisiae deletion strains, locus YNL250W, strain rad50, stronger effect = lower value 0.981 | S. cerevisiae deletion strains, locus YNL271C, strain bni1, stronger effect = lower value 0.977 | S. cerevisiae deletion strains, locus YNL298W, strain CLA4, stronger effect = lower value 0.985 | S. cerevisiae deletion strains, locus YNL307C, strain MCK1, stronger effect = lower value 0.985 | S. cerevisiae deletion strains, locus YNL322C, strain KRE1 (second series), stronger effect = lower value 0.986 | S. cerevisiae deletion strains, locus YNL322C, strain KRE1, stronger effect = lower value 0.998 | S. cerevisiae deletion strains, locus YNR049C, strain mso1, stronger effect = lower value 1.01 | S. cerevisiae deletion strains, locus YNR052C, strain pop2, stronger effect = lower value 0.992 | S. cerevisiae deletion strains, locus YOL006C, strain TOP1, stronger effect = lower value 0.996 | S. cerevisiae deletion strains, locus YOL012C, strain htz1 0.886 | S. cerevisiae deletion strains, locus YOL147C, strain pex11, stronger effect = lower value 0.983 | S. cerevisiae deletion strains, locus YOR001W, strain rrp6, stronger effect = lower value 1 | S. cerevisiae deletion strains, locus YOR061W, strain CKA2, stronger effect = lower value 0.991 | S. cerevisiae deletion strains, locus YOR069W, strain VPS5, stronger effect = lower value 0.99 | S. cerevisiae deletion strains, locus YOR070C, strain gyp1, stronger effect = lower value 1 | S. cerevisiae deletion strains, locus YOR080W, strain dia2, stronger effect = lower value 0.993 | S. cerevisiae deletion strains, locus YOR083W, strain WHI5, stronger effect = lower value 0.992 | S. cerevisiae deletion strains, locus YOR106W, strain vam3, stronger effect = lower value 0.99 | S. cerevisiae deletion strains, locus YOR136W, strain idh2, stronger effect = lower value 0.993 | S. cerevisiae deletion strains, locus YOR144C, strain elg1, stronger effect = lower value 0.984 | S. cerevisiae deletion strains, locus YOR184W, strain ser1, stronger effect = lower value 0.967 | S. cerevisiae deletion strains, locus YOR231W, strain MKK1, stronger effect = lower value 1.03 | S. cerevisiae deletion strains, locus YOR265W, strain rbl2, stronger effect = lower value 1.03 | S. cerevisiae deletion strains, locus YOR270C, strain vph1, stronger effect = lower value 1.03 | S. cerevisiae deletion strains, locus YOR290C, strain snf2, stronger effect = lower value 1.03 | S. cerevisiae deletion strains, locus YOR316C, strain cot1, stronger effect = lower value 0.977 | S. cerevisiae deletion strains, locus YPL051W, strain arl3, stronger effect = lower value 1 | S. cerevisiae deletion strains, locus YPL055C, strain LGE1, stronger effect = lower value 1.01 | S. cerevisiae deletion strains, locus YPL078C, strain atp4, stronger effect = lower value 1 | S. cerevisiae deletion strains, locus YPL106C, strain sse1, stronger effect = lower value 0.977 | S. cerevisiae deletion strains, locus YPL240C, strain hsp82, stronger effect = lower value 1.01 | S. cerevisiae deletion strains, locus YPL241C, strain CIN2, stronger effect = lower value 0.992 | S. cerevisiae deletion strains, locus YPL256C, strain CLN2, stronger effect = lower value 1.03 | S. cerevisiae deletion strains, locus YPR119W, strain clb2, stronger effect = lower value 0.982 | S. cerevisiae deletion strains, locus YPR141C, strain kar3, stronger effect = lower value 0.98 | S. cerevisiae deletion strains, locus YPR163C, strain tif3, stronger effect = lower value 0.981 | S. cerevisiae deletion strains, locus YPR167C, strain met16, stronger effect = lower value 0.979 | S. cerevisiae deletion strains, strain wtn01, stronger effect = lower value 0.971 | S. cerevisiae strains, strain wild type, stronger effect = lower value 0.996
